For test [1], the target named is Aldehyde dehydrogenase, mitochondrial (Homo sapiens) (UniProt P05091). Nature of the test: qHTS for Inhibitors of the Aldehyde Dehydrogenase Family (ALDH2) Primary screen (AID 2061308). Further: nearly all actives have a fitted effect of over 55% in size.
Test [2] concerns the target Retinaldehyde dehydrogenase 3 (Homo sapiens) (UniProt P47895). The experiment in a line: qHTS for Inhibitors of the Aldehyde Dehydrogenase Family (ALDH1A3) Primary screen (AID 2061315). A general note: In qHTS, concentration-response curves come from the screen itself.

Structures are written as SMILES. Results filed as inconclusive are left out. A call without a number means that no potency is given here. Activity calls are given as the source filed them. The call rests on the fitted dose curve; in most records, active means well fitted curve in the direction sought with a large enough effect; inconclusive means small, poorly fitted or top-dose-only effect, or another doubt; inactive means no such curve, though single readings can be large; an effect the other way counts as inactive or inconclusive.

For `O=S(=O)(Nc1nc(-c2ccccc2C(F)(F)F)nc2ccccc12)c1ccc(-c2ccnc(C(F)(F)F)c2)cc1`, the Potency entry in test [1] and in test [2] was “inactive” in each case.

As for `Cc1cc(C)nc(NC(=S)N2CCN(c3ccccn3)CC2)c1`, the Potency entry in test [1] and in test [2] was “inactive” throughout.

On to `O=C(Nc1nnc(-c2ccncc2)s1)Nc1ccc(Cl)cc1F`, for which the Potency result in test [1] and in test [2] was “inactive” throughout.

Consider `Cc1cccc(-n2cnc3cc(C(=O)N4CCC(c5ccccc5)CC4)ccc32)c1`, for which the Potency result in test [1] and in test [2] was “inactive” throughout.

For the compound `NCCCC[C@H](N)C(=O)Nc1ccc(Cl)cc1C(=O)c1ccc[nH]1`, the Potency entry in test [1] and in test [2] was “inactive” each time.

Turning to `Cc1cccc(NC(=O)c2cnn3c(C)cc(C)nc23)c1`, the Potency result in test [1] and in test [2] was “inactive” each time.

As for `COc1cccc(CNc2ccc(S(=O)(=O)Nc3cccc(N4CCNCC4)c3)cc2)c1O`, the Potency entry in test [1] and in test [2] was “inactive” throughout.

For `O=C(COC(=O)CNC(=O)c1ccccc1)Nc1ccccc1Cl`, the Potency result in test [1] and in test [2] was “inactive” each time.

For `COC(=O)c1ccccc1NC(=O)c1ccc(C#N)cc1`, the Potency entry in test [1] and in test [2] was “inactive” throughout.

Consider `O=C1CCCC2=C1C(c1ccncc1Br)N=C(Nc1nc3ccccc3o1)N2` (stereo not drawn), for which the Potency entry in test [1] and in test [2] was “inactive” each time.

With `Cc1ccccc1-c1ccc(=O)n(CC(=O)NCCc2ccccc2)n1`, the Potency result in test [1] and in test [2] was “inactive” throughout.

Turning to `COC(=O)c1ccc2nc(NC3=NC(c4[nH]ncc4Cl)C4=C(CCCC4=O)N3)oc2c1` (stereo not drawn), the Potency result in test [1] and in test [2] was “inactive” throughout.

As for `O=C(Cc1nnc(CNC(=O)c2ccccc2)o1)Nc1cc(C(F)(F)F)ccc1Cl`, the Potency entry in test [1] and in test [2] was “inactive” throughout.

Turning to `CN1CCC(c2cn(C)c3ccc(OS(=O)(=O)c4c(F)cccc4F)cc23)CC1`, the Potency result in test [1] and in test [2] was “inactive” each time.

In the case of `COc1ccc(C2Nc3ccccc3C(=O)N2Cc2ccc(C(F)(F)F)o2)cc1COc1c(C)cccc1C` (stereo not drawn), the Potency result in test [1] and in test [2] was “inactive” throughout.

Take `C=C1C(=O)O[C@@H]2C[C@H](C)[C@@H]3CC(=O)[C@H](O)[C@@]3(C)C[C@H]12`: the Potency result in test [1] and in test [2] was “inactive” each time.

Regarding `CCOC(=O)C1CCN(C(=O)C(C)(C)NC(=O)Nc2ccc([N+](=O)[O-])cc2)CC1`, the Potency result in test [1] and in test [2] was “inactive” in each case.

For the compound `CCc1ccccc1-c1nc(NCc2ccc(-c3cccnc3)cc2)c2ccccc2n1`, the Potency result in test [1] and in test [2] was “inactive” each time.

Consider `Cc1ccc(C)c(OC2=NS(=O)(=O)c3ccccc32)c1`, for which the Potency result in test [1] and in test [2] was “inactive” each time.

On to `Cc1ccc(OCCn2c(CCNC(=O)c3ccncc3)nc3ccccc32)cc1`, for which the Potency result in test [1] and in test [2] was “inactive” throughout.

`COc1ccc(-c2ccc3ncnc(NCc4nc(C)cs4)c3c2)cc1OC`: the Potency entry in test [1] and in test [2] was “inactive” throughout.

Take `COc1ccc(-c2ccc(NC(=O)c3cccs3)cn2)cc1`: the Potency entry in test [1] and in test [2] was “inactive” each time.

For the compound `Cc1cc2c(s1)c1cnn(Cc3c(F)c(F)cc(F)c3F)c(=O)c1n2C`, the Potency entry in test [1] and in test [2] was “inactive” each time.

`O=C(NC(c1ccco1)c1cc(Cl)c2cccnc2c1O)c1ccccc1` (stereo not drawn): the Potency entry in test [1] and in test [2] was “inactive” each time.

Take `FC(F)(F)c1ccccc1-c1nc(NCc2cccc3ccccc23)c2ccccc2n1`: the Potency entry in test [1] and in test [2] was “inactive” in each case.

For `NC(=O)c1ccc(-c2noc(-c3ccccc3F)n2)cc1`, the Potency result in test [1] and in test [2] was “inactive” in each case.

`CC(=O)C1=C(O)C2c3c[nH]c4cccc(c34)CC2C(C)(C)N(C)C1=O` (stereo not drawn): the Potency result in test [1] and in test [2] was “inactive” each time.

Consider `C=C1C(=O)OC2/C=C(\COC(C)=O)CC/C=C(\C=O)CC(OC(=O)CC(C)C)C12` (stereo not drawn), for which the Potency entry in test [1] and in test [2] was “inactive” each time.

Take `COCCN(CCOC)c1nc(C)nc2c1nc(-c1ccccc1)n2CCN(C)C`: the Potency result in test [1] and in test [2] was “inactive” in each case.

Regarding `Cc1cnc(-c2ccccc2C(C)C)nc1NCc1ccc(-c2cccc(S(N)(=O)=O)c2)cc1`, the Potency result in test [1] and in test [2] was “inactive” in each case.

Regarding `Cn1nnnc1Sc1ncnc2scc(-c3ccccc3F)c12`, the Potency entry in test [1] and in test [2] was “inactive” each time.

Consider `O=S(=O)(Nc1ccc(S(=O)(=O)Nc2nccs2)cc1)c1ccc2ccccc2c1`, for which the Potency result in test [1] and in test [2] was “inactive” each time.

Regarding `O=S(=O)(c1ccc2c(c1)OCCO2)N1CCN(S(=O)(=O)c2ccco2)CC1`, the Potency result in test [1] and in test [2] was “inactive” throughout.

As to `Cc1cc2c(s1)c1cnn(Cc3ccccc3F)c(=O)c1n2C`, the Potency result in test [1] and in test [2] was “inactive” each time.

With `N#Cc1ccc(-c2csc(N3CCC(C(N)=O)CC3)n2)cc1`, the Potency result in test [1] and in test [2] was “inactive” throughout.

`O=S(=O)(Nc1cccc2cccnc12)c1ccc(Br)cc1`: the Potency entry in test [1] and in test [2] was “inactive” throughout.

For the compound `O=C(Nc1ccc(-c2nc3ccccc3[nH]2)cc1)c1ccc(Cl)c(Cl)c1`, the Potency result in test [1] and in test [2] was “inactive” each time.

`COc1ccc(OC)c(NC(=O)C(OC(=O)CNC(=O)c2ccccc2)c2ccccc2)c1` (stereo not drawn): the Potency result in test [1] and in test [2] was “inactive” throughout.

As for `O=C1CCCC2=C1C1(CCCOC1)N=C(Nc1nc3ccccc3o1)N2` (stereo not drawn), the Potency entry in test [1] and in test [2] was “inactive” each time.

For `O=S(=O)(c1ccc2c(c1)OCCO2)N1C[C@@H]2C[C@H]1CN2S(=O)(=O)c1c(F)cccc1F`, the Potency entry in test [1] and in test [2] was “inactive” each time.

For `Cc1ccc(-c2ccc(=O)n(CC(=O)N(C3CCCCC3)C3CC3)n2)cc1`, the Potency entry in test [1] and in test [2] was “inactive” throughout.

As to `Cc1c(P(=S)(c2ccccc2)c2ccccc2)[n+]2ccccc2n1CCCCc1ccccc1`, the Potency result in test [1] and in test [2] was “inactive” each time.

Turning to `C(=C\c1cccs1)/c1cccnc1`, the Potency result in test [1] and in test [2] was “inactive” each time.

Consider `O=C(OCC#CCSc1nnc(-c2cccc3ccccc23)s1)c1cccs1`, for which the Potency entry in test [1] and in test [2] was “inactive” each time.

These data come from PubChem BioAssay (NCATS).
